# The whole screen tested about 13,000 compounds, of which about 3,200 (25%) showed an effect of 50% or more. This is one part of the list.
# Test system: P. falciparum stage V gametocytes
# Parameters: BacTiter-Glo ATP luminescence viability of purified stage V gametocytes in 384-well plates, per cent inhibition versus DMSO
# Conditions: 48 h, 5 µM; inhibitor
row,SMILES,% Inhibition
1,CCc1ccccc1N1CCN(CCCC(=O)c2ccc(NC(=O)c3cc(Cl)cc(Cl)c3)cc2)CC1 [TCMDC-138229],-19.19%
2,CCN(CC)CCCC(C)Nc1ccnc2ccc(-c3ccccc3)cc12 (stereo not drawn) [TCMDC-123952],41.59%
3,CC(C)c1ccc(NC(=O)c2ccc(CN3CCCN(Cc4cccc(Cl)c4)CC3)cc2)cc1 [TCMDC-136418],3.705%
4,Cl.Oc1ccc(Nc2nc(N3CCCC3)c3ccccc3n2)cc1 [TCMDC-123532],79.67%
5,CC(C)(C)CCN1CCC(CNC(=O)c2cc(-c3cccc(C(F)(F)F)c3)cs2)C1 (stereo not drawn) [TCMDC-134425],78.38%
6,CCOC(=O)[C@H](Cc1cc([N+](=O)[O-])c(Oc2ccc(OC)c(Cc3ccc(OC)c(C(C)C)c3)c2)c([N+](=O)[O-])c1)NC(=O)C(F)(F)F [TCMDC-139398],36.25%
7,O=C(O)C[C@H](NC(=O)CCCNC(=O)c1cccc(-c2ccc(Cl)c(Cl)c2)c1)C(=O)O [TCMDC-139508],11.45%
8,CN(C)[C@@H]1C(=O)C(C(N)=O)=C(O)[C@@]2(O)C(=O)C3=C(O)c4c(O)ccc(C#Cc5ccccn5)c4C[C@H]3C[C@@H]12 [TCMDC-138642],7.454%
9,COc1ccc(Nc2nc(NCc3cccc(NS(C)(=O)=O)c3)cc(-c3ccc(OC)cc3)n2)cc1 [TCMDC-133457],-11.45%
10,COCCn1c(Sc2ncnc3sccc23)nc2ccccc21 [TCMDC-125258],10.99%
11,O=C(/C=C/c1ccc([N+](=O)[O-])cc1)N1CCC(CCN2CCC(c3c[nH]c4ccccc34)CC2)CC1 [TCMDC-139940],-27.66%
12,COc1ccccc1N1CCN(Cc2c(NC(C)=O)sc(C)c2C)CC1 [TCMDC-124501],-13.75%
13,Fc1cccc(COc2ccc(Nc3ncnc4sc(C#CC5CCCCN5)cc34)cc2Cl)c1 (stereo not drawn) [TCMDC-138878],40.6%
14,NC1=NCN(OCc2ccc(Cl)c(Cl)c2)C(N)=N1 [TCMDC-131661],6.901%
15,CCN(CC)CCN(Cc1ccc(-c2ccc(C(F)(F)F)cc2)nc1)C(=O)Cn1cc(Cc2cnn(C)c2)c(=O)n2nc(-c3ccccc3)cc12 [TCMDC-140691],119%
16,Cc1nn(-c2cccc(C(F)(F)F)c2)c2sc(C(=O)NC3CCN(C(C)C)CC3)cc12 [TCMDC-125005],65.55%
17,COc1ccc(Nc2ccnc3cc(Cl)ccc23)cc1OC [TCMDC-124814],-70.18%
18,CCc1cn2c3c(cc(C(=O)N[C@@H](Cc4cc(F)cc(F)c4)[C@H](O)CNC4CCOCC4)cc13)N(C)S(=O)(=O)CC2 [TCMDC-135797],26.1%

row,SMILES,% Inhibition
1,CCc1ccc(C2CCN(CCCCNC(=O)c3ccc(NC(=O)c4ccc(Cl)cc4)cc3)CC2)cc1 [TCMDC-138351],54.3%
2,Cc1ccc(C2CC(=O)CC(c3ccccn3)C2[N+](=O)[O-])cc1 (stereo not drawn) [TCMDC-139131],6.685%
3,CC(C)(C)c1ccc(S(=O)(=O)Nc2ccccc2Cn2nc(N3CCNCC3)ccc2=O)cc1 [TCMDC-132579],45.07%
4,CN(C)c1ccc(CN2CCC(CNC(=O)c3cc(-c4ccccc4Cl)cs3)C2)cc1 (stereo not drawn) [TCMDC-134455],49.98%
5,CC(=O)N(C)C1CCN(Cc2ccc(-c3ccc(-c4nc5ccc(F)cc5[nH]4)s3)cc2)C1 (stereo not drawn) [TCMDC-133895],-2.042%
6,Cc1cccc(CN2CCCN(Cc3ccc(C(=O)Nc4ccc(C)c(F)c4)cc3)CC2)c1 [TCMDC-136396],-4.425%
7,COc1ccc(C2CC(=O)C3=C(C2)NC(C)=C(C(=O)OC(C)C)C3c2cccc(O)c2)cc1OC (stereo not drawn) [TCMDC-125636],49.05%
8,Cc1cc(N)c2cc(NC(=O)c3cc4ccccc4s3)ccc2n1 [TCMDC-139336],120.6%
9,Cn1c(=O)c2cc(C(=O)NCCCN3CCCCCC3)sc2c2ccccc21 [TCMDC-123889],59.14%
10,CN(C)Cc1ccc(-c2cc3c(Nc4ccc(OCc5cccc(F)c5)c(Cl)c4)ncnc3s2)[nH]1 [TCMDC-135468],11.16%
11,Cc1ccc(Nc2nccc(Nc3ccc4c(c3)nc(Nc3cc(C(C)(C)C)on3)n4C)n2)cc1S(C)(=O)=O [TCMDC-141889],96.33%
12,CCOc1cc(C(=O)N[C@@H](Cc2ccccc2)[C@H](O)CNCc2cc(OC)cc(OC)c2)cc(N2CCCC2=O)c1 [TCMDC-134571],-29.57%
13,CC[C@H]1CN2CC[C@@H]1C[C@H]2[C@H](O)c1cc(-c2ccccc2)nc2ccc(O)cc12 [TCMDC-141380],89.63%
14,COCCNC(=O)C1CCN(C(c2ccc(Cl)cc2)c2ccc(Cl)cc2)CC1 [TCMDC-135519],-9.136%
15,CCOCc1cn(CC(=O)c2ccc(-c3ccccc3)cc2)c(C)nc1=N [TCMDC-124243],-19.83%
16,CCCCNC(=O)C(C)NC(=O)c1ccc(O)c(-c2ccc(Cl)c(Cl)c2)c1 (stereo not drawn) [TCMDC-140838],12%
17,COc1ccc2nccc([C@@H](O)CN3CCC(NC(=O)c4nc(Cl)c(Cl)c(N)c4Cl)CC3)c2c1 [TCMDC-140771],4.246%
18,Cc1ccnc(NC(=O)c2cc(-c3cccc([N+](=O)[O-])c3)nc3onc(C)c23)c1 [TCMDC-124591],3.347%
